# Reference: the supplement of paper PMC7156485
# Test system: TDF
# Assay: H1.0 immunofluorescence intensity relative to DMSO (% of DMSO); higher = stronger H1.0 induction, active = 120 or more
# Details: concentration: 10 µM; 24 h
# Summary of the method: (§1)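 Cells were seeded at 800 per well in 384-well plates with RPMI containing 10% FBS; both HCC1569 and TDF lines were used. Compounds were added at 10 µM for 24 h at 37 °C, in triplicate, before fixation in 3.7% formaldehyde and staining with a rabbit anti-H1.0 antibody, an AlexaFluor 647 secondary and DAPI. H1.0 nuclear intensity or cell number is reported as percent of the plate control using the median of replicates, and HCC1569 values were smoothed for positional effects.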
# 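Further: TDF is a line of transformed human dermal fibroblasts of mesenchymal origin.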
row,SMILES,H1.0 immunofluorescence intensity
1,C=CC1CN2CCC1CC2C(O)c1ccnc2ccc(OC)cc12.Cl.O (stereo not drawn),96.8 (inactive)
2,CCC1C(=O)N(C)c2cnc(Nc3ccc(C(=O)NC4CCN(C)CC4)cc3OC)nc2N1C1CCCC1 (stereo not drawn),157 (active)
3,Oc1cc2c(cc1O)CN(C(=S)NCCc1ccc(Cl)cc1)CCC2 [Capsazepine],91.8 (inactive)
4,Cl.O=C(OCCN1CCOCC1)C1(c2ccccc2)CCCCC1,90.5 (inactive)
5,CN(c1ncccc1CNc1nc(Nc2ccc3c(c2)CC(=O)N3)ncc1C(F)(F)F)S(C)(=O)=O,116 (inactive)
6,O=c1c(O)c(-c2ccc(O)cc2O)oc2cc(O)cc(O)c12 [Morine],95 (inactive)
7,CCCCCCCCCCCCCCCCCCOCC(COP(=O)([O-])OCC[N+](C)(C)C)OC(C)=O (stereo not drawn),92.5 (inactive)
8,CCCCC=CCCCCCCCC(=O)O [9(E)-Tetradecenoic acid],98.8 (inactive)
9,CN(N=O)C(=O)NC1C(O)OC(CO)C(O)C1O (stereo not drawn) [Streptozocin],96.1 (inactive)
10,CCC(C)SSc1ncc[nH]1 (stereo not drawn) [2-(sec-butyldisulfanyl)-1H-imidazole],87.7 (inactive)
11,CS(=O)(=O)CCNCc1ccc(-c2ccc3ncnc(Nc4ccc(OCc5cccc(F)c5)c(Cl)c4)c3c2)o1.Cc1ccc(S(=O)(=O)O)cc1.Cc1ccc(S(=O)(=O)O)cc1 [Lapatinib ditosylate],93.5 (inactive)
12,O=C(NC(CO)C(O)c1ccc([N+](=O)[O-])cc1)C(Cl)Cl (stereo not drawn) [Chloramphenicol],93.1 (inactive)
13,O=C(O)C(=Cc1c(C(=O)O)[nH]c2cc(Cl)cc(Cl)c12)c1ccccc1,95.3 (inactive)

# Test system: HCC1569
# Assay: H1.0 immunofluorescence intensity relative to DMSO (% of DMSO); higher = stronger H1.0 induction, active = 140 or more
# Details: concentration: 10 µM; 24 h
# Summary of the method: as §1
row,SMILES,H1.0 immunofluorescence intensity
1,NCC(O)(CS(=O)(=O)O)c1ccc(Cl)cc1 (stereo not drawn) [2-Hydroxysaclofen],93.4 (inactive)
2,O=C(O)c1ccc(O)c2ncccc12 [8-hydroxy-5-quinolinecarboxylic acid],98 (inactive)
3,CCNC(=O)C1OC(n2cnc3c(N)nc(NCCc4ccc(CCC(=O)O)cc4)nc32)C(O)C1O.Cl (stereo not drawn),102 (inactive)
4,COc1ccc2c(c1)c(CC(=O)N1CCOCC1)c(C)n2C(=O)c1ccc(Cl)cc1,104 (inactive)
5,NC(=O)N1c2ccccc2C=Cc2ccccc21 [Carbamazepine],97 (inactive)
6,COc1cc2c(cc1OC)-c1cc3ccc(OC)c(OC)c3c[n+]1CC2.[Cl-] [Palmatine chloride],88.6 (inactive)
7,O=c1cc(-c2ccc(O)c(O)c2)oc2cc(O)c(C3OC(CO)C(O)C(O)C3O)c(O)c12 (stereo not drawn) [Homoorientin],90.4 (inactive)
8,"CN(C)c1nc(N)c(C(=O)N=C(N)N)nc1Cl.Cl [5-(N,N-Dimethyl)amiloride hydrochloride]",103 (inactive)
9,OCC1=CC(O)C2C=COC(OC3OC(CO)C(O)C(O)C3O)C12 (stereo not drawn) [Aucubin],85 (inactive)
10,CC1=NS(=O)(=O)c2cc(Cl)ccc2N1 [Diazoxide],101 (inactive)
11,O=C1NC(=O)C(c2c[nH]c3ccccc23)=C1c1c[nH]c2ccccc12 [Bisindolylmaleimide IV],136 (inactive)
12,CCC(NC(C)C)C(O)c1ccc(O)c(O)c1.CS(=O)(=O)O (stereo not drawn) [Isotharine mesylate],91.5 (inactive)
13,O=C1NC(=O)C(=Cc2ccc(-c3ccc(F)cc3O)o2)S1,97.7 (inactive)
14,CN1CCc2cc(Cl)c(O)cc2C(c2ccccc2)C1.Cl (stereo not drawn),94.6 (inactive)
15,CC(=O)C1(O)CCC2C3CCC4=CC(=O)CCC4(C)C3CCC21C (stereo not drawn) [17alpha-hydroxyprogesterone],99.8 (inactive)
16,CC(C)C(=O)Nc1ccc([N+](=O)[O-])c(C(F)(F)F)c1 [Flutamide],135 (inactive)
17,CC(O)CCCC(O)C=CC1C(O)CC(O)C1CC=CCCCC(=O)O [19(R)-Hydroxy-prostaglandin F2a],95.9 (inactive)
18,O=C(C=Cc1ccc(O)c(O)c1)c1ccc(O)cc1O [Butein],133 (inactive)
19,[N-]=[N+]=Nc1ccc(C(=O)CSCC(NC(=O)CCC(N)C(=O)O)C(=O)NCC(=O)O)cc1 (stereo not drawn) [S-(p-Azidophenacyl)glutathione],79.9 (inactive)
20,CCCCCC(O)C=CC=CCC=CC=CC(O)CCCC(=O)O (stereo not drawn),86.5 (inactive)

row,SMILES,H1.0 immunofluorescence intensity
1,CCCCC(C)(O)CC=CC1C(O)CC(=O)C1CCCCCCC(=O)OC (stereo not drawn) [Misoprostol],108 (inactive)
2,"O=C(O)c1cc(=O)c2c(Cl)cc(Cl)cc2[nH]1 [5,7-Dichlorokynurenic acid]",95.9 (inactive)
3,CC(CCc1ccc(O)cc1)NCCc1ccc(O)c(O)c1.Cl (stereo not drawn) [Dobutamine.HCl],105 (inactive)
4,C#CC1(O)CCC2C3CCC4=Cc5oncc5CC4(C)C3CCC21C (stereo not drawn) [Danazol],100 (inactive)
5,COC(=O)C(N)Cc1ccc(Cl)cc1.Cl (racemic) [DL-p-Chlorophenylalanine methyl ester hydrochloride],104 (inactive)
6,Cl.N=c1c[n+](N2CCOCC2)[n-]o1 [3-Morpholinosydnonimine hydrochloride],88.8 (inactive)
7,CS(=O)(=O)N1CCN(Cc2cc3nc(-c4cccc5[nH]ncc45)nc(N4CCOCC4)c3s2)CC1,137 (inactive)
8,C=CC1CN2CCC1CC2C(O)c1ccnc2ccc(OC)cc12.Cl.O (stereo not drawn),95 (inactive)
9,CCC1C(=O)N(C)c2cnc(Nc3ccc(C(=O)NC4CCN(C)CC4)cc3OC)nc2N1C1CCCC1 (stereo not drawn),136 (inactive)
10,Oc1cc2c(cc1O)CN(C(=S)NCCc1ccc(Cl)cc1)CCC2 [Capsazepine],86.2 (inactive)
11,Cl.O=C(OCCN1CCOCC1)C1(c2ccccc2)CCCCC1,94 (inactive)
12,CN(c1ncccc1CNc1nc(Nc2ccc3c(c2)CC(=O)N3)ncc1C(F)(F)F)S(C)(=O)=O,118 (inactive)
13,O=c1c(O)c(-c2ccc(O)cc2O)oc2cc(O)cc(O)c12 [Morine],82.4 (inactive)
14,CCCCCCCCCCCCCCCCCCOCC(COP(=O)([O-])OCC[N+](C)(C)C)OC(C)=O (stereo not drawn),103 (inactive)
15,CCCCC=CCCCCCCCC(=O)O [9(E)-Tetradecenoic acid],98 (inactive)
16,CN(N=O)C(=O)NC1C(O)OC(CO)C(O)C1O (stereo not drawn) [Streptozocin],87.6 (inactive)
17,CCC(C)SSc1ncc[nH]1 (stereo not drawn) [2-(sec-butyldisulfanyl)-1H-imidazole],107 (inactive)
18,CS(=O)(=O)CCNCc1ccc(-c2ccc3ncnc(Nc4ccc(OCc5cccc(F)c5)c(Cl)c4)c3c2)o1.Cc1ccc(S(=O)(=O)O)cc1.Cc1ccc(S(=O)(=O)O)cc1 [Lapatinib ditosylate],110 (inactive)
19,O=C(NC(CO)C(O)c1ccc([N+](=O)[O-])cc1)C(Cl)Cl (stereo not drawn) [Chloramphenicol],112 (inactive)
20,O=C(O)C(=Cc1c(C(=O)O)[nH]c2cc(Cl)cc(Cl)c12)c1ccccc1,85 (inactive)
